Measurements taken from PubChem BioAssay.
The source made the active and inactive calls.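 The calls were made as follows, unless noted: active = inhibition of the reporter signal at or above 50%; inactive = inhibition below 50%.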

Legend:
[1] = inhibitors of TNFa-induced NFkB p65 translocation, primary screen, imaging, HUVEC, MLSMR starter and 10KST1 sets (AID 438;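 active = inhibition above 20% together with a positive visual image hit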;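 also: compound added about 3h40 before a 20 min TNFalpha stimulation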;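 as to inhibition: signal is the nuclear over cytoplasmic p65 intensity ratio per well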); details: HUVEC TNFa-induced p65 nuclear translocation; cell count: measured here: nuclei count (cytotoxicity indicator), at 2.08 µM; inhibition: at 2 µM, stronger effect = higher value, 0% TNFa-plus-vehicle, 100% no-TNFa wells
[2] = inhibitors of mutant huntingtin aggregation, primary screen, imaging, exon1htt(103Q)mCFP cells, high-content imaging (AID 483;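 active = visual image review flags a hit and inhibition of aggregation exceeds 20%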;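 also: compound exposure lasted 3 days before fixation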;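 as to nuclei count: percent of the per-plate median nuclei count of sample wells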); details: exon1htt(103Q)mCFP cell line, aggregate imaging, at 2 µM; inhibition of aggregation: stronger effect = higher value; nuclei count: measured here: cell count, toxicity
[3] = inhibitors of E-selectin induction by TNFa, primary screen, imaging, HUVEC, immunofluorescence, MLSMR starter and 10KST1 sets (AID 487;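 active = visually confirmed hit in the image check and inhibition above 20%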;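 as to inhibition: signal is fraction of cell area covered by stained E-selectin grains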;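 as to nuclei count: 100% = median nuclei count of all wells on the same plate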); details: HUVEC TNFalpha-induced E-selectin immunofluorescence imaging, at 2 µM; inhibition: stronger effect = higher value; nuclei count: measured here: cell number, toxicity
[4] = target: Voltage-gated potassium channel subunit beta-2 (Rattus norvegicus) (UniProt P62483); experiment: KvBeta enzyme negative modulators, primary screen, biochemical, NADPH fluorescence (AID 622;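 active = fluorescence slope higher than the sample average by over 3 SD, cut at about -0.22 in these data, passing the limit was not always enough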;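 also: slope of raw intensity against log time taken from 70 to 1610 s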); details: recombinant KvBeta, 4-cyanobenzaldehyde reduction, at 10 µM, stronger effect = higher value
Voltage-gated potassium channel subunit beta-2 (Rattus norvegicus), sequence (P62483 whole entry, looked up): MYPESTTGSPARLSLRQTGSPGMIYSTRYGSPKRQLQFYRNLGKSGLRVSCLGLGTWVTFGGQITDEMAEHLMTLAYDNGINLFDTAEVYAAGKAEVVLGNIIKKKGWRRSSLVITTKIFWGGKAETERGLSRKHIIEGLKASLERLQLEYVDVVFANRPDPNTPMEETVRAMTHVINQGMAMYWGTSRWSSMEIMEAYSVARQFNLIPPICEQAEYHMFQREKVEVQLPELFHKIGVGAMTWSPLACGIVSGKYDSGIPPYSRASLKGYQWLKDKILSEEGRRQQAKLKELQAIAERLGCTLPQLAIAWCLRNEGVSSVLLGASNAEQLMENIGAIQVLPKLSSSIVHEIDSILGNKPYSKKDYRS

[5] = target: Voltage-gated potassium channel subunit beta-2 (Rattus norvegicus) (UniProt P62483); experiment: KvBeta positive modulators, primary screen, biochemical, NADPH fluorescence (AID 623;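 active = NADPH fluorescence slope more negative than the mean of all samples by about 3 SD, 99.7% confidence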;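 also: fluorescence intensity change per second fitted from 20 to 320 s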); details: Recombinant KvBeta, NADPH fluorescence decrease slope, 10 min; at 10 µM; stronger effect = lower value
[6] = target: Alpha-2C adrenergic receptor (Homo sapiens) (UniProt P18825); experiment: modulators of alpha2C/GIRK thallium flux, primary screen, cell-based, HEK293 alpha2C/GIRK1/2 (AID 624;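 active = fluorescence slope after compound addition differing from the mean of all screened samples at 99.7% confidence, in either direction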;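 also: slope of fluorescence ratio to pre-addition baseline per second over 15 to 24 s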); details: thallium flux BTC fluorescence, at 10 µM, actives lie on both sides
Alpha-2C adrenergic receptor (Homo sapiens), sequence (P18825 whole entry, looked up): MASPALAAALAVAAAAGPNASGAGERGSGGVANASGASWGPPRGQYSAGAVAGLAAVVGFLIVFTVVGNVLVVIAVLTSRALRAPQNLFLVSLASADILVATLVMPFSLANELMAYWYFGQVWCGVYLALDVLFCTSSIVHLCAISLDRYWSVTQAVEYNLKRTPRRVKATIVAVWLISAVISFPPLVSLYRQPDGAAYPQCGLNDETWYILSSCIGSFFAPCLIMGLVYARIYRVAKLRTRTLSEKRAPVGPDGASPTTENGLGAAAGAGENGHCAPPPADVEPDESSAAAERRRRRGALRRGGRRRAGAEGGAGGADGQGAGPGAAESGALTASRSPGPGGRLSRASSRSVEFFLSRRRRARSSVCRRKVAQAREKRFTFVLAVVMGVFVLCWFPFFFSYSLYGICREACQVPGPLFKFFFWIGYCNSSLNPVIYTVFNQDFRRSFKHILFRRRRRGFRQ

[7] = inhibitors of Sendai virus-induced IRF3 signaling, primary screen, TLR/RLR signaling modifier project, cell-based, Sendai virus stimulus, luciferase, 10K MLSCN set (AID 602276;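 active = inhibition at or above 50% at 10 µM; inactive = inhibition below 50%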;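 also: firefly luciferase from ISG56 promoter only with Renilla not read in this screen; 0% = Sendai virus plus DMSO and 100% = medium plus DMSO without virus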); details: HEK293 RL24 IRF3 luciferase reporter, at 10 µM, stronger effect = higher value
[8] = inhibitors of poly I:C-induced TLR3 signaling, primary screen, cell-based, poly I:C stimulus, luciferase, 10K MLSCN set (AID 602277); details: HEK293-TLR3 RL24 IRF3 luciferase reporter, at 10 µM, stronger effect = higher value

Structure (SMILES) | cell count [1] | inhibition [1] | inhibition of aggregation [2] | nuclei count [2] [%] | inhibition [3] | nuclei count [3] [%] | fluorescence slope [4] | NADPH fluorescence slope [5] | slope [6] | inhibition [7] | inhibition [8]
CCOC(=O)Cc1csc(NC(=O)CSc2nnc(C3CC3)n2C)n1 | 670 | -11.2% (inactive) | 2.2% (inactive) | 110 | 18.1% (inactive) | 102 | -0.265 (inactive) | -5.6e-05 (inactive) | 0.0044 (inactive) | 10.5% (inactive) | 17.5% (inactive)
COc1ccc(C(O)Cn2c(=N)n(CCCN(C)C)c3ccccc32)cc1 (centres undefined) | 569 | -12.9% (inactive) | -27.4% (inactive) | 85.7 | -30.3% (inactive) | 112 | -0.587 (inactive) | 2.2e-05 (inactive) | 0.00727 (inactive) | -10.7% (inactive) | -0.929% (inactive)
CCCNC(=O)C1CC(=O)N(c2ccc(OCC(=O)Nc3cc(C)cc(C)c3)cc2)C1 (centres undefined) | 591 | -6.2% (inactive) | -2.7% (inactive) | 104 | -6.3% (inactive) | 114 | -0.562 (inactive) | -4e-05 (inactive) | 0.00634 (inactive) | -3.19% (inactive) | 27.9% (inactive)
CCc1cccc(NC(=O)Cn2cc3c(n2)CCCC3)c1 | 759 | -2.8% (inactive) | 7.5% (inactive) | 101 | -27.9% (inactive) | 113 | -0.506 (inactive) | -2.1e-05 (inactive) | 0.0103 (active) | 13.7% (inactive) | 26.6% (inactive)
COc1ccc(C)cc1C(=O)CCC(=O)Nc1ccccc1N1CCOCC1 | 382 | 8.3% (inactive) | 3.1% (inactive) | 103 | -18.1% (inactive) | 113 | -0.605 (inactive) | -5.1e-05 (inactive) | 0.00373 (inactive) | 18.5% (inactive) | 18.2% (inactive)
COc1ccccc1-c1nc(SCc2ccccn2)n[nH]1 | 509 | 8.9% (inactive) | 2.6% (inactive) | 99.6 | 32.9% (inactive) | 96.4 | -0.605 (inactive) | -2.8e-05 (inactive) | 0.0058 (inactive) | -21% (inactive) | -28.9% (inactive)
Cc1ccnc(N2CCN(C(=O)CSc3nc4ccccc4nc3N3CCCCC3)CC2)c1 | 451 | -9.8% (inactive) | -14.3% (inactive) | 113 | -13.7% (inactive) | 100 | -0.333 (inactive) | 9.1e-07 (inactive) | 0.00385 (inactive) | 9.18% (inactive) | 4.58% (inactive)
CCOC(=O)c1cc(-c2ccco2)nc2c1c(C)nn2CCC#N | 590 | -10.8% (inactive) | -3.4% (inactive) | 103 | -15.3% (inactive) | 146 | -0.214 (active) | 2.1e-05 (inactive) | 0.00625 (inactive) | -22.4% (inactive) | -3.59% (inactive)
Cc1nc2ccccc2n1CCC(=O)Nc1cccc(F)c1 | 606 | -4.8% (inactive) | 0.2% (inactive) | 100 | -23.9% (inactive) | 110 | -0.303 (inactive) | 9.1e-07 (inactive) | 0.00551 (inactive) | 16.2% (inactive) | 4.83% (inactive)
C=CCn1c(Cc2cccs2)nnc1SCC(=O)Nc1ccc(OC)c(OC)c1 | 268 | 4% (inactive) | 19.5% (inactive) | 87.7 | -26.5% (inactive) | 134 | -0.445 (inactive) | -1.9e-05 (inactive) | 0.00229 (inactive) | 13.5% (inactive) | 26.6% (inactive)
Cc1ccc(-c2nnc(SC(C)C#N)n2N)cc1 (centres undefined) | 516 | -3.8% (inactive) | -0.7% (inactive) | 95.1 | -93.5% (inactive) | 137 | -0.587 (inactive) | -3.8e-05 (inactive) | 0.00692 (inactive) | 10.4% (inactive) | 19% (inactive)
COc1ccc(OC)c(S(=O)(=O)Nc2ccc(O)c3ccccc23)c1 | 382 | -10.1% (inactive) | -0.8% (inactive) | 93 | -13.9% (inactive) | 114 | -0.416 (inactive) | -6.5e-05 (inactive) | 0.00306 (inactive) | 14.9% (inactive) | 53.2% (active)
COCCOC(=O)c1cc(C(=O)c2cc(F)ccc2O)coc1=N | 473 | -11.2% (inactive) | 8.5% (inactive) | 107 | -92.3% (inactive) | 115 | -0.597 (inactive) | -1.1e-05 (inactive) | 0.00549 (inactive) | 6.76% (inactive) | 11% (inactive)
COc1ccc(C(=O)CN2C(=O)NC3(CCCc4ccccc43)C2=O)cc1OC (centres undefined) | 412 | -9% (inactive) | 2.7% (inactive) | 94.1 | 35.3% (inactive) | 87.2 | -0.51 (inactive) | -2.4e-05 (inactive) | 0.00564 (inactive) | 15.1% (inactive) | 13.4% (inactive)
